Autofluor counter: counter-screen for toxin protease inhibitors: compound fluorescence; compound autofluorescence counterscreen, microsphere flow cytometry; active compounds read high; fluorescence intensity (no concentration beside the values); 360,000 tested, 3.1% active; in the data active = fluorescence intensity above about 16000; inconclusive = no clear call, values can overlap the other calls
Anthrax LF prot: inhibitors of Bacillus anthracis lethal factor protease. multiplex microsphere protease cleavage assay, LF. P15917. inhibition, % at 10 µM. 360,000 tested, 0.12% active; note: plate controls were buffer without enzyme for full effect and enzyme alone for no effect
MazF activator: increases E. coli MazEF RNase cleavage of RNA. 350,000 tested, 0.32% active. activation, % at 20 µM. AID 504720. FAM/BHQ RNA-DNA oligo cleavage fluorescence, 5 h; in the data active = activation above about 50%
BoNT-A LC inh2: inhibitors of Botulinum neurotoxin A light chain protease | 360,000 tested, 0.17% active | inhibition, % at 10 µM | AID 588499 | multiplex microsphere protease substrate cleavage, flow cytometry; note: plate controls were buffer without enzyme for full effect and enzyme alone for no effect
BoNT-F LC inh: BoNT F light chain protease inhibition; AID 588497; 360,000 tested, 0.22% active; Multiplex microsphere protease cleavage assay, flow cytometry; inhibition, % at 10 µM; in the data active = inhibition above about 35%, passing the limit was not always enough; inconclusive = no clear call, values can overlap the other calls; note: plate controls were buffer without enzyme for full effect and enzyme alone for no effect
Numbers without * were called inactive; ? = inconclusive; nt = no result given. This is a sample that favours compounds with a hit; in the whole collection about 3.7% have one here. Cut-off read from the data, not from the text of the source, unless noted: active = inhibition above about 30%; inconclusive = no clear call, values can overlap the other calls; inactive = below that.

SMILES | Autofluor counter | Anthrax LF prot | MazF activator | BoNT-A LC inh2 | BoNT-F LC inh
COc1ccccc1N(Cc1cc(=O)[nH]c2ccccc12)C(=O)c1ccccc1 | 4743 | 2.1 | 3.4 | -1.4 | 5.8
CCN(CC)S(=O)(=O)c1cccc(-c2nnc(SCC(=O)NC3CCCC3)n2N)c1 | 20557* | -3.2 | 5.2 | -2.9 | -5.5
CC1CCCN(Cc2c(O)ccc3c4c(c(=O)oc23)CCCC4)C1 (stereo unspecified) | 4637 | -5.4 | 8.4 | -1.0 | -1.6
CCCNC(=O)C1CCN(c2nc(C)cc(C)n2)CC1 | 4400 | 1.4 | 6.1 | 0.7 | 8.6
CCc1c(C)nc(N)n2c(SCC(=O)Nc3ccccc3OC)nnc12 | 23325* | -0.4 | 6.2 | -0.6 | -0.7
C#CCN1C(=O)S/C(=C\c2cc3c(cc2OC)OCO3)C1=O | 4454 | 14.6 | 196.1* | 0.5 | ?
O=C(C1CCC(Cn2c(=S)[nH]c3ccccc3c2=O)CC1)N1CCN(c2ccccc2)CC1 (stereo unspecified) | 8979 | -15.5 | 4.5 | -1.1 | -2.4
Cc1nnc(N2CCCC(C(=O)NCc3cccc(F)c3)C2)c2nn(-c3ccccc3)c(C)c12 (stereo unspecified) | 16533* | 3.6 | 14.5 | -2.7 | 19.0
Cc1ccc(NC(=O)/C(=C\c2ccco2)NC(=O)c2ccco2)cc1 | 3098 | 14.4 | 15.9 | 0.1 | -1.4
Cn1ccc2c(-c3cccc(C=O)c3F)cc3c(c21)C1CCC3C1 (stereo unspecified) | 3712 | -23.7 | nt | 18.8 | -67.1
CN(C)CCNc1nc(-c2ccco2)c2c(c1C#N)CC(C)(C)OC2 | 24132* | 1.8 | 9.3 | -2.1 | -0.9
CCOC(=O)CN1C(=O)/C(=C/c2c(F)cccc2Cl)Oc2ccccc21 | 3934 | -4.3 | 1.8 | -1.5 | -12.7
NNC(=S)NCc1ccc2c(c1)OCO2 | 2498 | -0.2 | -4.7 | -0.4 | -4.8
CCOc1ccc2nc(S(=O)(=O)NC(=O)C3(C)CCN3C(=O)CCc3cccs3)sc2c1 (stereo unspecified) | 3663 | -1.3 | nt | -0.1 | 5.2
C=CCNC(=O)/C(C#N)=C/c1c(N2CCN(c3ccc(OC)cc3)CC2)nc2c(C)cccn2c1=O | 3845 | -4.6 | 10.1 | 0.0 | -17.3
O=C(COc1ccc([N+](=O)[O-])cc1)N(Cc1cccs1)C1CCS(=O)(=O)C1 (stereo unspecified) | 5382 | 1.8 | -2.6 | -1.3 | -2.9
O=C(c1ccc2ccccc2c1)N1CCN(c2ccccc2)CC1 | 19676* | -0.7 | 1.5 | ? | -0.8
O=C(Nc1cccc(-c2nc3ncccc3o2)c1)c1sc2ccccc2c1Cl | 18637* | -0.4 | 44.3 | 7.5 | 8.2
O=C(Cc1ccccc1)N/N=C/c1cc(Br)c(Br)o1 | 16918* | 2.1 | -2.4 | ? | -4.0
O=C(Nc1ccccc1OC(F)F)c1ccc(S(=O)(=O)N2CCCC2)cc1 | 3733 | -0.4 | -13.4 | 1.1 | 1.1
Cc1nnc2n(-c3ccccc3)c(=O)c3c4c(sc3n12)CC(C)CC4 (stereo unspecified) | 18626* | 2.7 | 6.4 | 2.6 | 1.5
COc1ccc(C2C(C(=O)c3sc(C)nc3C)=C(O)C(=O)N2CCCn2ccnc2)cc1 (stereo unspecified) | 3948 | 0.6 | 11.4 | 0.7 | 2.0
Cc1ccc(NC(=O)CC2SC3=NCCN3C2=O)cc1 (stereo unspecified) | 22351* | -0.5 | -0.5 | 1.9 | -0.4
CC(Oc1ccc(F)cc1)C(=O)Nc1cc(S(=O)(=O)N2CCCCC2)ccc1N1CCOCC1 (stereo unspecified) | ? | -0.9 | -5.4 | -4.6 | -10.8
COCc1nnc(NC(=O)CSc2ccc(C)cc2)s1 | 9697 | -9.1 | 3.4 | -1.4 | -10.9
SMILES | Autofluor counter | Anthrax LF prot | MazF activator | BoNT-A LC inh2 | BoNT-F LC inh
Cc1noc(C)c1CSc1ncnc2sc3c(c12)CCCCC3 | 2503 | 0.3 | -9.1 | 0.7 | 3.0
O=C1CN(C(=O)CN2CCN(S(=O)(=O)c3ccccc3)CC2)c2ccccc2N1 | 3525 | 0.2 | 0.1 | 0.1 | -0.2
Cc1nn(-c2ccccc2)c(C)c1C(=O)OCC(=O)N1CCN(S(=O)(=O)c2ccccc2)CC1 | 21834* | -3.3 | 2.5 | ? | 1.1
Cc1ccc(Cl)cc1N1CCN(C(=O)CN(c2ccccc2)S(=O)(=O)N(C)C)CC1 | 4148 | -8.3 | -0.2 | 1.7 | -6.2
Cc1nc2ccccn2c1C(=O)N/N=C/c1cc(C)n(-c2ccc(Br)cc2)c1C | 23974* | -6.0 | 7.6 | -4.0 | -7.8
CCOC(=O)C1=CCN(S(=O)(=O)c2ccccc2Br)C1c1ccccc1 (stereo unspecified) | 6488 | -5.3 | nt | 0.0 | -2.2
O=[N+]([O-])c1cccc(/C=N/n2c(COc3ccccc3)n[nH]c2=S)c1 | 16172* | -8.2 | -4.2 | 0.3 | 2.9
CN(C)c1cccc(C(=O)OCC(=O)NC(=O)NCc2ccccc2)c1 | 4297 | -4.0 | 5.6 | -1.5 | -7.8
CC(C(=O)N=c1sc2ccccc2n1C)N1C(=O)C2CC=CCC2C1=O (stereo unspecified) | 21549* | -0.9 | 5.3 | 3.3 | 2.8
CC1(C(=O)NS(=O)(=O)c2ccc(F)cc2F)CCN1C(=O)c1ccccc1 (stereo unspecified) | 3910 | -4.3 | nt | -0.6 | -3.9
COC1=NS(=O)(=O)c2ccccc21 | 2274 | 0.3 | 1.3 | 0.3 | -0.1
Cc1nn(-c2ccccc2)c(C)c1C(=O)OCC(=O)NC12CC3CC(CC(C3)C1)C2 | 22484* | -0.6 | 0.9 | 2.1 | 1.8
CC1CCCN(C(=O)c2cc(S(=O)(=O)N3CCCCC3)c[nH]2)C1 (stereo unspecified) | 5856 | -4.9 | 8.9 | -0.3 | -5.2
Oc1ccc(Cl)cc1C1=Nc2ccccc2N=C(c2ccco2)C1 | 11307 | 1.1 | 112.9* | 0.7 | -2.7
CCNC(=O)c1cc(Br)ccc1Cl | 16959* | -1.2 | 5.3 | -2.4 | -0.5
CCC(=NCCCN1CCOCC1)c1c(O)n(Cc2ccccc2)c(=O)[nH]c1=O | 19516* | 1.6 | -2.0 | 1.0 | 1.8
CC1CC2(O)c3no[n+]([O-])c3CCC2N1O (stereo unspecified) | 22460* | -0.8 | 3.4 | 2.5 | 2.7
CCCCCCCCCCOC(=O)c1csc2nnsc12 | 20631* | -1.6 | -10.3 | ? | -3.3
O=S(=O)(NCc1ccco1)c1ccc(S(=O)(=O)N2CCCCC2)cc1 | 23145* | -5.9 | -12.6 | -1.4 | -3.8
CC1=CN2C(=N)/C(=C/c3ccc([N+](=O)[O-])o3)C(=O)N=C2S1 | 3294 | -0.3 | 116.1* | 1.1 | -4.8
CCC(C)(C)NC(=O)C1CCN(c2nc(C)cc(C)n2)CC1 | 16929* | -0.7 | -3.4 | -1.3 | -0.7
COC(=O)c1cccc(S(=O)(=O)N2CCC(NC(=O)Nc3cccc(F)c3)CC2)c1 | 17460* | -2.5 | 1.0 | -2.5 | -7.5
COc1ccc(CCNC(=O)c2nnc(Cc3c(F)cccc3Cl)o2)cc1OC | 3713 | 1.1 | -11.4 | 0.2 | 5.5
C=CCn1c(O)c(C(C)=NCc2cccnc2)c(=O)[nH]c1=O | 17471* | -1.9 | -7.2 | -1.8 | -3.5
CN(C1CCCCC1)C(CNS(=O)(=O)c1ccccc1)c1ccccc1 (stereo unspecified) | 5644 | 1.0 | 10.1 | -1.0 | 5.2
Cc1noc(C)c1CSCC(=O)OCc1nc2ccccc2c(=O)n1CC#N | 21620* | 0.9 | 4.4 | 6.6 | 6.2
Cc1cc([N+](=O)[O-])c2[nH]c(C(=O)N/N=C/c3ccccc3C(=O)O)c(-c3ccccc3)c2c1 | 19535* | 2.4 | -4.7 | 0.6 | -1.1
CCCCC(=O)Nc1ccc(N2CCCC2)cc1 | 1448 | -27.8 | 8.8 | -0.1 | -130.7
CC1CCC(=NNS(=O)(=O)c2ccc([N+](=O)[O-])cc2)CC1 (stereo unspecified) | 4177 | -4.4 | 110.2* | 0.8 | 1.4
O=C(O)CN1C(=O)/C(=C/C=C/c2ccccc2)SC1=S | 3889 | -0.8 | 3.5 | -1.1 | -8.5
